{"source": "PubChem BioAssay (NCI)", "note": "Where “and” joins values, the source holds several entries; their conditions need not be identical. Identical values can stand only once. This is part of a sample that, as a whole, favours compounds with a hit. Of some 83,000 tested, about 20% had one in any assay.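 The test compound was applied at a single concentration to cells in 96-well plates for 48 hours, and percent growth was recorded.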 Calls of active or inactive are those of the source. How the source made its calls: active means growth percent below 10; inactive means the rest."}
{"test_system": "HL-60(TB) leukemia", "test": "NCI-60 one-dose screen, 48 h (100 = growth as untreated, 0 = no growth, -100 = all killed)", "conditions": "10 µM unless noted"}
{"compound": "Cc1ccc(F)c(NC(=O)Nc2ccc(-c3cccc4[nH]nc(N)c34)cc2)c1", "growth": "7.97% (active)"}
{"compound": "COc1cc(OC)cc(-c2ccc(-c3ccc(C(=N)N)cn3)o2)c1", "growth": "-65.7% (active)"}
{"compound": "COc1ccc(Nc2ccnc(N3CCN(c4ccnc5cc(Cl)ccc45)CC3)n2)cc1", "growth": "-16.8% (active)"}
{"compound": "CCN(CC)Cc1cc2[nH]c3c4ccc(Cl)cc4ncc3c2cc1OC", "growth": "-72.1% (active) and 94.6% (inactive)"}
{"compound": "Cn1c(=O)c2nc(/C=C/c3ccccc3)c(=O)[nH]c2n(C)c1=S", "growth": "98.2% (inactive)"}
{"compound": "COc1ccc2c(c1)[n+]([O-])c(C(=O)/C=C/C=C(\\Cl)c1cc(OC)c(OC)c(OC)c1)c(C)[n+]2[O-]", "growth": "107% (inactive)"}
{"compound": "Cc1nc2ccccc2c(/C=C/c2ccc(Cl)cc2)c1C(=O)/C=C/c1ccc(Cl)cc1", "growth": "-34.6% (active)"}
{"compound": "O=C1OC(c2nc3ccccc3s2)=C/C1=C\\c1ccc(O)cc1", "growth": "98.2% (inactive)"}
{"compound": "S=C1CCSC(=S)N1CCCN1C(=S)CCSC1=S", "growth": "36.5% (inactive)"}
{"compound": "COc1cc(-c2ncn(/C=C\\C(=O)OC(C)C)n2)cc(C(F)(F)F)c1", "growth": "7.55% (active)"}
{"compound": "O=C1Nc2ccccc2[C@]12CC(c1ccccc1)=NN2", "growth": "-15.8% (active)"}
{"compound": "NC(=S)c1c(N)n(C2OC(CO)C(O)C2O)c2ncnc(N)c12", "note": "(stereo not given)", "growth": "-43.6% (active)"}
{"compound": "CCN(CC)CCc1nc(-c2ccccc2)no1", "growth": "104% (inactive)"}
{"compound": "CC(C)(C)c1nc2c(s1)c1nc(N)ncc1c1ccc(NS(=O)(=O)c3c(F)cccc3F)c(F)c12", "growth": "79.9% (inactive)"}
{"compound": "Cc1n(Cc2ccc3ccccc3n2)cc[n+]1Cc1ccc2ccccc2c1", "growth": "-32.9% (active)"}
